# Assay results from PubChem BioAssay (NCATS).
# Inconclusive results are not listed. Active and inactive are the calls of the source. Calls come from the whole dose curve; as a rule, active = well fitted inhibition curve with a large enough effect; inconclusive = small, poorly fitted or top-dose-only effect; inactive = flat fitted curve, though single readings scatter.
# Target: Calcium and integrin-binding protein 1 (Homo sapiens) (UniProt Q99828)
# Test: Primary qHTS for Identification of Calcium Integrin Binding Protein 1 (CIB1) Competitor (AID 1508620); note: top concentration of the series differs between compounds
# Details: CIB1-GST / FITC-alphaIIb peptide fluorescence polarization; series mostly up to 114 µM; activity change, negative = inhibition: at the top concentration
# In short: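 Fluorescence polarization competition: GST-tagged CIB1 (1 uM final) preincubated with compound 15 min at room temperature, then FITC-labelled alphaIIb peptide (100 nM final) added. After 15 min at room temperature, polarization read at Ex 480/Em 540.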
# % is set by controls: 0 for no effect and ±100 for the full control effect.
# Chain of Calcium and integrin-binding protein 1 (Homo sapiens) (Q99828 whole entry, looked up): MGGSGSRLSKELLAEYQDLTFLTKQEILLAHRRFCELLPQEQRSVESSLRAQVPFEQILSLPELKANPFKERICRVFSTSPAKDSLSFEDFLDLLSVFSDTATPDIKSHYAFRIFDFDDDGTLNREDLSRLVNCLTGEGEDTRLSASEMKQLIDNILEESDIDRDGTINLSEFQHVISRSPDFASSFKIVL
row,Compound,"activity change, negative = inhibition"
1,O=C(/C=C/c1ccccc1Br)NCCc1nc2ccccc2[nH]1,-0.875% (inactive)
2,CC(=O)Nc1ccc(S(=O)(=O)N2CCN(c3ccc(C(C)=O)cc3)CC2)cc1,1.35% (inactive)
3,Cc1ccc(N(C)S(=O)(=O)c2ccc3c(c2)CCC(=O)N3)cc1C,0.715% (inactive)
4,COc1ccc(-c2csc3ncnc(Sc4nnnn4C)c23)cc1,-1.35% (inactive)
5,COc1cncc(NC(=O)c2cccs2)c1,-19.3% (inactive)
6,O=C1CCCC2=C1C(c1[nH]ncc1Cl)NC(=NCc1ccccc1)N2 (centres undefined),1.26% (inactive)
7,O=C(O)c1ccc(-c2ccc3ncnc(NCCc4cnc[nH]4)c3c2)o1,-11.9% (inactive)
8,O=C1N/C(=C\c2ccco2)C(=O)N1Cc1ccccc1,-0.738% (inactive)
9,FC(F)(F)c1cccc(N2CCN(C(=S)Nc3nccc4ccccc34)CC2)c1,1.49% (inactive)
10,O=C(Nc1ccc(Br)cc1)Nc1nnc(-c2ccncc2)s1,5.29% (inactive)
11,COc1ccc(CN(Cc2ccccc2)C(=O)c2ccccc2O)cc1,2.91% (inactive)
12,CC(C)(C#CCSc1nnc(-c2cccc3ccccc23)o1)OC(=O)c1ccc(F)cc1,4.6% (inactive)
13,Cc1cc(N[S+](=O)([O-])c2ccc3c(c2)CCC(=O)N3C)ccc1F,-2.74% (inactive)
14,Cc1cccc(C)c1-n1c(SCC(=O)NCCCCCC(=O)O)nnc1-c1cccc([S+](=O)([O-])N2CCCC2)c1,-2.74% (inactive)
15,O=C(c1ccc2c(c1)ncn2-c1ccccc1)N1CCCCC1,2.05% (inactive)
16,CC(=O)N1CCN(c2ccc(NCc3ccccc3)cc2)CC1,-14% (inactive)
17,C[C@H](N)C(=O)Nc1cccc(-c2nn3c(=O)cc(N4CCNCC4)nc3s2)c1,4.28% (inactive)
18,CC1=C(C(=O)c2ccccc2)C(c2ccccc2Cl)N=C(Nc2nc3ccccc3o2)N1 (centres undefined),12.8% (inactive)
19,O=C1NC(=O)/C(=C/c2ccco2)N1,-2.71% (inactive)
20,CC(C)(C)OC(=O)N1CCN(c2ccc(NCc3ccc(-c4ccc(C(C)(C)C)cc4)o3)cc2)CC1,4.2% (inactive)

row,Compound,"activity change, negative = inhibition"
1,CC(C)(C)OC(=O)N1CCN(c2ncc(NCc3ccc(-c4ccc(C#N)cc4)o3)cn2)CC1,6.4% (inactive)
2,CC(=O)N[C@@H](Cc1ccc(O)cc1)C(=O)N[C@H](C(=O)N[C@@H](C)C(=O)N[C@H](C#N)CC(=O)O)C(C)C,3.79% (inactive)
3,Clc1ccccc1-c1nc(NCc2ccc(-c3cccnc3)cc2)c2ccccc2n1,-2.98% (inactive)
4,COc1cccc(NC(=S)N2CCN(c3ccc(C(F)(F)F)cc3[N+](=O)[O-])CC2)n1,-1.69% (inactive)
5,O=[N+]([O-])c1cccc(CSc2nc3ncc(Br)cc3[nH]2)c1,0.628% (inactive)
6,O=C(O)c1ccc(-n2cccc2/C=C2\SC(=O)N(Cc3ccc(Br)cc3)C2=O)cc1,3.61% (inactive)
7,CN(CCc1ccco1)c1ncnc2ccc(-c3ccc4c(c3)OCO4)cc12,-3.33% (inactive)
8,O=C(OCC#CCSc1nnc(-c2ccc3ccccc3c2)o1)c1ccsc1,2.86% (inactive)
9,FC(F)(F)c1ccccc1-c1nc(NCc2ccc(-c3cccnc3)cc2)c2[nH]cnc2n1,-5.1% (inactive)
10,COc1ccc(C2Nc3ccccc3C(=O)N2Cc2ccccc2)cc1COc1ccc(NC(C)=O)cc1 (centres undefined),0.591% (inactive)
11,COc1ccc(-c2nnc3n2N=C(c2ccccc2OC)CS3)cc1OC,-5.83% (inactive)
12,Cn1c2cc(Br)sc2c2cnn(Cc3ccc(F)cc3F)c(=O)c21,5.2% (inactive)
13,Cc1cc(NS(=O)(=O)c2ccc3c(c2)CCC(=O)N3)ccc1Cl,-8.29% (inactive)
14,Cc1cc2c(s1)c1cnn(Cc3cccc(F)c3F)c(=O)c1n2C,0.349% (inactive)
15,Cc1ccc(NS(=O)(=O)c2ccc3c(ccn3C)c2)cc1C,2.92% (inactive)
16,NC(=O)C1CCN(c2ncc(Br)cn2)CC1,4.11% (inactive)
17,O=[S+]([O-])(Nc1ccc2ccccc2c1)c1ccc(NCc2ccc(Cl)cc2O)cc1,6.11% (inactive)
18,COc1ccc(-c2no[n+]([O-])c2C#N)cc1,4.04% (inactive)
19,Cc1cc(-c2ccccc2)n2ncc(C(=O)Nc3ccc(Cl)c(Cl)c3)c2n1,3.28% (inactive)
